# KB-V1 MDR tox – kills drug-selected multidrug resistant KB-V1 cells. KB-V1 MDR cells viability, CellTiter-Glo, 72 h. Potency, µM (doses to about 46.1 µM), actives largely listed as cytotoxic. actives 3.4% (n = 400,000). AID 1347076; note: % is set by controls: 0 for no effect and ±100 for the full control effect; nearly all actives have a fitted effect of over 60% in size
#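 In this primary screen, KB-V1 cells overexpressing P-gp are incubated with library compounds (lowest to highest concentration) for 72 h at 37 degrees C before a luminescent ATP viability read.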
# ELG1 DNA repair – ELG1-dependent DNA repair inhibition | HEK293T ELG1-luciferase reporter, luminescence, 16 h; DNA damage induced by 5-fluorouridine | actives 2.3% (n = 330,000) | Potency, µM (titrated, usually from 46.1 µM), without a hit: top-dose activity change, negative = inhibition, most hits filed as inhibitors; note: % is set by controls: 0 for no effect and ±100 for the full control effect; nearly all actives have a fitted effect of over 55% in size
#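 HEK293T cells expressing luciferase-tagged ELG1 (2,000/well) received 5-Fluorouridine plus compound or DMSO for 16 hr at 37 °C. Luciferase was read by ONE-Glo luminescence after 30 min at room temperature.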
# KB-3-1 tox – KB-3-1 parental cell cytotoxicity; KB-3-1 viability, CellTiter-Glo ATP luminescence, 72 h; Potency, µM (titrated, usually from 46.1 µM), hits mostly cytotoxic; actives 1.4% (n = 400,000); AID 1347075; note: % is set by controls: 0 for no effect and ±100 for the full control effect; nearly all actives have a fitted effect of over 60% in size
#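 Luminescent ATP read-out (CellTiter-Glo) measures survival of drug-naive KB-3-1 cells after 72 h compound exposure at 37 °C. Titration series was screened from lowest to highest concentration, with DMSO vehicle plates as background controls.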
# MCF10A rerep – induces DNA re-replication in MCF 10a normal breast cells; MCF 10A DNA re-replication, Hoechst nuclear intensity, 48 h; Potency, µM (series often up to 46.1 µM), without a hit: top-dose activity, positive = re-replication, most hits filed as activators; actives 2.9% (n = 350,000); note: % of control where 0% means no effect; nearly all actives have a fitted effect of over 50% in size
# SW480 rereplic – DNA re-replication induction in SW480 cells; AID 624297; Potency, µM (series often up to 46.1 µM), without a hit: at the top dose re-replication activation, hits mostly activators; actives 1.8% (n = 340,000); SW480 DNA re-replication, Hoechst DNA content imaging, 48 h; note: % of control where 0% means no effect; nearly all actives have a fitted effect of over 55% in size
#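 Image-based read-out: total Hoechst fluorescence of nuclei (405 nm excitation, 500-530 nm emission), with hits raising the fraction of high-intensity nuclei. SW480 colon cells incubated 48 hr with compounds at 37 C.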
# ELG1 FLuc counter – luciferase inhibition in cell-free luciferin readout for ELG1 hits; actives 3% (n = 350); Potency, µM (series often up to 46.1 µM), for the others: top-dose activity change, negative = inhibition, most hits filed as inhibitors; AID 624247; cell-free firefly luciferase luminescence counter-screen, ViewLux; shares compounds with ELG1 DNA repair; note: % is set by controls: 0 for no effect and ±100 for the full control effect
# ELG1 Luc conf – inhibits ELG1-dependent DNA repair in HEK293T cells, confirmed. actives 68% (n = 670). AID 624248. Potency, µM (doses to about 46.1 µM), for the others: at the highest dose activity change, negative = inhibition, hits mostly inhibitors. HEK293T ELG1-luciferase levels, luminescence; cells co-treated with 5-fluorouridine. shares compounds with ELG1 DNA repair; note: % is set by controls: 0 for no effect and ±100 for the full control effect; nearly all actives have a fitted effect of over 55% in size
# ELG1 MMS Luc – inhibits ELG1-dependent repair under MMS stimulation in HEK293T cells | AID 624249 | HEK293T luciferase-tagged ELG1 level, MMS stimulated | Potency, µM (titrated, usually from 46.1 µM), inactives show top-dose activity change, negative = inhibition, hits mostly inhibitors | actives 53% (n = 670) | shares compounds with ELG1 DNA repair; note: % is set by controls: 0 for no effect and ±100 for the full control effect; nearly all actives have a fitted effect of over 60% in size
# ELG1 5FU viab – confirmation of ELG1 repair inhibitors: viability with 5FU; AID 624250; 670 tested, under 10 active; cell viability with 5-FU, ELG1-dependent repair; Potency, µM (highest dose often 46.1 µM), inactives show at the highest dose activity change, negative = viability loss, usual class: cytotoxic; shares compounds with ELG1 DNA repair;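 note: ELG1-luc HEK293T cells cotreated with 5-fluorouridine at 10 µM final; viability measured 16 h after compound addition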
# ELG1 MMS viab – confirmation of ELG1 repair inhibitors: viability with MMS; Cell viability with MMS, ELG1-dependent DNA repair; shares compounds with ELG1 DNA repair; Potency, µM (titrated, usually from 46.1 µM), for inactives: at the highest dose activity change, negative = viability loss, hits mostly cytotoxic; actives 33% (n = 670);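 note: ELG1-luc HEK293T cells co-treated with 10 µM MMS; viability read 16 h after compound addition; % is set by controls: 0 for no effect and ±100 for the full control effect; nearly all actives have a fitted effect of over 60% in size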
# Cell viab unstim – affects unstimulated cell viability, ELG1 hit counter-screen | shares compounds with ELG1 DNA repair | cell viability counter-screen, unstimulated, luminescence | Potency, µM (titrated, usually from 45.9 µM), for inactives: top-dose activity change, negative = loss of viability, hits mostly cytotoxic | actives 8% (n = 900) | AID 624252;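 note: compound exposure lasted 16 hours before reading; % is set by controls: 0 for no effect and ±100 for the full control effect; nearly all actives have a fitted effect of over 55% in size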
# FLuc biochem – inhibits purified firefly luciferase, counter-screen for ELG1 hits; actives 10% (n = 350); purified firefly luciferase, luminescence counter-screen; shares compounds with ELG1 DNA repair; Potency, µM (titrated, usually from 57.5 µM), without a hit: at the highest dose activity, negative = inhibition, usual class: inhibitors; AID 624253; note: % is set by controls: 0 for no effect and ±100 for the full control effect
# Numbers without * were called inactive; i = inactive; ? = inconclusive; · = no result given; [ ] = dose if it differs, or a comment. Most compounds without a hit are left out; they make up all but 8.2% or so of the library. Calls come from the whole dose curve; as a rule, active = well fitted curve in the direction sought with a large enough effect; inconclusive = small, poorly fitted or top-dose-only effect, or another doubt; inactive = no such curve, though single readings can be large; an effect the other way counts as inactive or inconclusive. Potency is the fitted concentration of half-maximal effect.
SMILES,KB-V1 MDR tox,ELG1 DNA repair,KB-3-1 tox,MCF10A rerep,SW480 rereplic,ELG1 Luc conf,ELG1 MMS Luc,ELG1 5FU viab,ELG1 MMS viab,Cell viab unstim,others
O=C1CC(N2CCN(c3ccccn3)CC2)C(=O)N1CC(c1ccccc1)c1ccccc1 (centres undefined),i,4.1µM*,i,?,12%,28µM*,?,-8%,?,?,
COC(=O)[C@@]12C[C@@H](CC(=O)NCC34CC5CC(CC(C5)C3)C4)C(=O)N(Cc3cccc4ccccc34)C1=CCC(C)(C)C2,i,·,?,·,·,·,·,·,·,·,
O=C(/C=C/c1ccc(F)cc1)NC(=S)NNC(=O)c1cnccn1,?,2.3µM*,5.8µM*,4%,14%,?,20µM*,-8%,-14%,-13%,
COc1ccc(-c2cc(=O)oc3c(C)c(OC(=O)c4cccs4)ccc23)cc1,i,4.1µM*,i,7%,-11%,4.4µM*,?,-4%,-2%,-6%,
CC(=O)Nc1cc(C(=O)NCc2ccco2)ccc1Sc1ccc(F)cc1,?,-20%,i,-12%,1%,·,·,·,·,·,
CC(=O)NC12CC3CC(C1)CC(C(=O)OCC(=O)c1cc(C)n(C)c1C)(C3)C2,·,?,·,?,-3%,·,·,·,·,-8%,
COCCn1c(N)c(N(Cc2ccccc2)C(=O)C(C)Oc2ccc(Br)cc2)c(=O)[nH]c1=O (centres undefined),i,·,i,·,·,·,·,·,·,·,
CCOC(=O)C1CCN(c2cc3c(cc2NC(=O)c2ccccc2Br)n(C)c(=O)n3C)CC1,i,9.2µM*,i,2%,-22%,7.9µM*,?,?,7%,-1%,ELG1 FLuc counter=0%;FLuc biochem=0%
COCCn1c(=N)c(C(=O)NCCc2ccc(OC)cc2)cc2c(=O)n3cccc(C)c3nc21,i,?,i,?,?,5µM*,?,?,3%,?,
O=C(Nc1ccncc1)C1CC1c1ccccc1 (centres undefined),i,0.15µM*,i,1%,-1%[9.22 µM],?,14µM*,-1%,16µM*,-2%,ELG1 FLuc counter=0%;FLuc biochem=-5%
CCOc1ccc(C(C(=O)NCC2CCCO2)N(C(=O)c2snc(C(N)=O)c2N)c2ccc3c(c2)OCCO3)cc1 (centres undefined),?,3.3µM*,?,?,20%,1.3µM*,29%,?,5%,-5%,
Cc1ccc(-c2csc3ncnc(N4CCN(C(=O)c5ccccc5)CC4)c23)cc1,?,18µM*,?,?,1%[9.22 µM],16µM*,25µM*,?,?,?,ELG1 FLuc counter=?;FLuc biochem=1%
CCOC(=O)c1ccc2c(c1)n(CC)c(/C=C/N(C)c1ccccc1)[n+]2CC,i,?,i,11%,-6%,·,·,·,·,·,
Cc1cccc2cc(CN(CCN3CCOCC3)C(=O)Nc3ccccc3F)c(=O)[nH]c12,i,3.3µM*,i,4%,1%,4µM*,30%,?,4%,-12%,
CC(C)C(=O)N1CCC2(CC1)Oc1ccc(Cl)cc1C(=O)C21CC(c2ccc(Cl)cc2)=NO1 (centres undefined),i,2.6µM*,i,3%,3%[9.22 µM],10µM*,-15%,?,-6%,?,
O=C(O)c1ccc(COc2ccccc2/C=C2\NC(=O)N(Cc3ccccc3)C2=O)cc1,i,-13%,i,6%,?,·,·,·,·,·,
CCCC1CC(=O)NC1(C(=O)OCC)C(=O)OCC (centres undefined),i,·,i,-3%,-2%,·,·,·,·,·,
Cc1cc(F)ccc1NC(=O)c1c(C)oc2c1C1=NCCN1C=N2,i,·,i,·,·,·,·,·,·,·,
CCOC(=O)c1cn(Cc2ccccc2)nc1-c1ccccc1,i,·,i,30%,15%,·,·,·,·,·,
O=c1c2ccccc2oc2c1oc1ccccc12,i,?,i,-10%,-6%,·,·,·,·,-15%,
CC(C)n1c(NCc2nc3ccccc3n2C)nc2ccccc21,i,6%,i,4%,2%,·,·,·,·,·,
COCCCNc1nc2c(c(=O)n(Cc3ccccc3)c(=O)n2C)n1C,i,·,i,·,·,·,·,·,·,·,
Cc1ccc2[nH]c(=O)c3cc(C(=O)NCCCN4CCC(C)CC4)sc3c2c1,i,·,i,·,·,·,·,·,·,·,
COc1ccc(CN2CCN(C(=O)c3ccccc3F)CC2)c(OC)c1OC,i,·,i,0%,-11%,·,·,·,·,·,
O=C(c1ccc(-c2cc3ccccc3oc2=O)cc1)N1CCN(c2ccc(Cl)cc2[N+](=O)[O-])CC1,?,4.6µM*,i,-3%,2%,5µM*,-7%,?,?,?,
Cc1cc(C)c(S(C)(=O)=O)c(Oc2cccc(Cl)c2)n1,i,0%,i,0%,-5%,·,·,·,·,·,
COc1ccc2c(c1)CC(C(=O)NCCN1CCN(c3cccc(Cl)c3)CC1)CO2 (centres undefined),i,·,i,·,·,·,·,·,·,·,
COc1ccc2sc3c(=O)[nH]c4ccccc4c3c2c1,?,0.82µM*,?,?,5%,2µM*,1.6µM*,8%,9%,4%,ELG1 FLuc counter=-6%;FLuc biochem=1%

# Assay outcomes from PubChem.
